The results in this text go back to PubChem BioAssay (NCATS).

Several values for one entry are separate records, joined by “and”; a condition that tells them apart may be missing. Equal values may be shown once. Inconclusive results are not listed. Activity calls are given as the source filed them. Unless noted, the call rests on the fitted dose curve; in most records, active means well fitted curve in either direction with a large enough effect (not every such curve was filed as active); inconclusive means small, poorly fitted or top-dose-only effect, or another doubt; inactive means flat fitted curve, though single readings scatter.

Test [1] in a line: AP1 Signaling Pathway (AID 357). Further: on the % scale 0 is the no-effect control and ±100 the full control effect. A digest of the protocol: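 AP-1-bla ME-180 cells with beta-lactamase reporter under AP-1 response element, stimulated with EC50 EGF; compounds titrated, 5 hours at 37 degrees Celsius. CCF4 read at 460/530 nm ratio; positive and negative modulators judged by AC50.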
Test [2] can be described thus: NFAT Signaling Pathway (AID 444).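 Further: carbachol stimulus at about its EC50 of 1 µM final; on the % scale 0 is the no-effect control and ±100 the full control effect.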 The conditions noted are these: Jurkat NFAT-bla M1, carbachol, beta-lactamase ratio, 5 h. A digest of the protocol: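 Jurkat cells with NFAT-driven β-lactamase reporter and co-expressed M1 receptor, stimulated with carbachol (final 1 uM, ~EC50), compound titration, 5 h at 37 °C. CCF4 loaded 1 h at RT; 460/530 nm ratio gave %activity and AC50.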

The nature of test [3]: Stat Signaling Pathway (AID 446).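 Further: ME-180 cervical cancer cells given 40 pM IL-6 alongside compound; SIE-controlled beta-lactamase reporter measured as 460/530 nm FRET emission ratio; on the % scale 0 is the no-effect control and ±100 the full control effect.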 In short, it runs like this: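 FRET read-out (405 nm excitation, 460/530 nm emission) of a beta-lactamase reporter under a STAT-inducible element in ME-180 cervical carcinoma cells. Cells with compound receive 40 pM IL-6 for 5 h. Values are normalised to AC90 stimulation and AC90 JAK-inhibitor controls.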
Test [4] has as its target Glucocorticoid receptor (Homo sapiens) (UniProt P04150). Kind of test: GR-GFP Redistribution (AID 450;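 active means compounds whose dose series gives a full or clear partial fitted curve of increased nuclear translocation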; further: potency means the concentration at half of the fitted maximal effect). The conditions noted are these: U2OS GR-GFP nuclear translocation, laser cytometry, 2 h.
For test [5] the target is unchanged. Kind of test: GR-EFC Redistribution (AID 451; calls by dose curve; further: potency means the concentration at half of the fitted maximal effect). The conditions noted are these: CHO-K1 GR-EFC translocation, beta-gal luminescence, 2 h. A digest of the protocol: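 CHO-K1 cells expressing nuclear EA and GR-ED fragments of b-gal; compounds titrated up to 46 uM final, 2 h at 37 C. GR nuclear translocation read as complemented b-gal luminescence after 1 h RT detection.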

In test [6] the target is Mitogen-activated protein kinase 10 (Mus musculus) (UniProt Q61831). Put plainly: JNK3 AlphaScreen Assay (AID 530).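 Further: kinase came from lysate of stimulated human HepG2 cells; signal reports phosphorylation of biotinylated GST-cJun 1-79 at Ser73 with 10 µM ATP; on the % scale 0 is the no-effect control and ±100 the full control effect.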 A digest of the protocol:
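HepG2 lysate (IL-1b/TNFa pre-activated) + biotin-GST-cJun 1-79 + anti-pSer73 cJun; cpd titration, 15 min RT; ATP 10 uM start; Tris pH 7.6, MgCl2, DTT, vanadate; beads in EDTA buffer; AlphaScreen.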
(In general: Alpha assays give light when donor and acceptor beads are brought close together.)

In test [7] the target is 3',5'-cyclic-AMP phosphodiesterase 4B (Homo sapiens) (UniProt Q07343). Kind of test: qHTS Assay for Inhibitors of PDE-IV (AID 607; active means well fitted activation curve with a large enough effect in the main read-out, with a control signal flat, not every such curve was filed as active; further: % of control where 0% means no effect). In short, it runs like this:
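Cell-based read-out of cAMP via a modified cyclic nucleotide-gated channel and membrane potential dye (535/590 nm) in HEK293 cells expressing PDE4 endogenously. Compounds tested up to 22.9 uM final; 100 uM RO 20-1724 reference.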
Background: In qHTS, concentration-response curves come from the screen itself.

The nature of test [8]: qHTS Assay for Lipid Storage Modulators (AID 1519; calls by dose curve). Conditions: Drosophila S3 cells, BODIPY lipid droplet/cell ratio, laser cytometry, cells loaded with oleic acid; for activity change, negative = inhibition: at 25.7 µM (top of the series). A digest of the protocol:
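Cells seeded at 5,000 per well were treated with compounds over a concentration series and loaded with oleic acid (400 uM, as added). Lipid droplet fluorescence (488 nm excitation, 500-530 nm channel) was read by laser-scanning cytometry and normalized to 20 uM Triacsin C.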

In test [9] the target is Ubiquitin carboxyl-terminal hydrolase 1 (Homo sapiens) (UniProt O94782). Put plainly: Inhibitors of USP1/UAF1: Pilot qHTS (AID 504865; active means well fitted curve in the direction sought with a large enough effect; an effect the other way counts as inactive or inconclusive; further: nearly all actives have a fitted effect of over 35% in size; further: potency means the concentration at half of the fitted maximal effect). A digest of the protocol: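 In 50mM HEPES pH 7.8 containing 0.5mM EDTA, 1mM TCEP, 0.1 mg/ml BSA and 0.01% Tween-20, 1nM USP1/UAF1 is exposed to compound for 15 min, then Ub-Rho (150nM final) is added and fluorescence is read over time.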
Chain of Ubiquitin carboxyl-terminal hydrolase 1 (Homo sapiens) (O94782 whole entry, looked up): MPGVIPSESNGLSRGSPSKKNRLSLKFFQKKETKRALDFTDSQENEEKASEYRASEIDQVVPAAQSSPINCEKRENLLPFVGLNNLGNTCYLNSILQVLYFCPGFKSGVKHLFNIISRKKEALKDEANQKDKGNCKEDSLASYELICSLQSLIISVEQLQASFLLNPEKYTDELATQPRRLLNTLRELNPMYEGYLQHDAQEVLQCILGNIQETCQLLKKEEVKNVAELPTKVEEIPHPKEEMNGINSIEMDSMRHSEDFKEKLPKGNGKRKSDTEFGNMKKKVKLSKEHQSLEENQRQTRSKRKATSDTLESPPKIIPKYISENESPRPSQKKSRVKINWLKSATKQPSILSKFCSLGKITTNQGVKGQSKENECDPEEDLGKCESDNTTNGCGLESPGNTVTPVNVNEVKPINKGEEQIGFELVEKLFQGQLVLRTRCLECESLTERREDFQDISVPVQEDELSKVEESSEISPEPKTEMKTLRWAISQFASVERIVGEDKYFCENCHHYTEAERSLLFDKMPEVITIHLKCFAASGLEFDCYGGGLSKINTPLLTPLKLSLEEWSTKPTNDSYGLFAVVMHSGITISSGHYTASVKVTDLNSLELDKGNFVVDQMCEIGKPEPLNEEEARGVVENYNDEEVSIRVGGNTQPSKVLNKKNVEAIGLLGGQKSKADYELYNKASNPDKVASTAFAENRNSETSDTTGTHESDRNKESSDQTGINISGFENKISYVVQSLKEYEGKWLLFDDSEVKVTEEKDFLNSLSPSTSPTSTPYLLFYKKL

The target in test [10] is Cytochrome P450 3A4 (Homo sapiens) (UniProt P08684). Kind of test: qHTS Assay for Activators of Cytochrome P450 3A4 (AID 885; active means well fitted curve in the direction sought with a large enough effect; an effect the other way counts as inactive or inconclusive; further: nearly all actives have a fitted effect of over 65% in size). In short, it runs like this: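 Luminescent readout of luciferin formed from 25 uM Luciferin-PPXE (KM level) by 20 nM CYP3A4 in 200 mM KPO4, with 60 min NADPH-driven reaction at room temperature after 10 min compound exposure. Ketoconazole (57 uM) defined 100% inhibition.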
Chain of Cytochrome P450 3A4 (Homo sapiens) (P08684 whole entry, looked up): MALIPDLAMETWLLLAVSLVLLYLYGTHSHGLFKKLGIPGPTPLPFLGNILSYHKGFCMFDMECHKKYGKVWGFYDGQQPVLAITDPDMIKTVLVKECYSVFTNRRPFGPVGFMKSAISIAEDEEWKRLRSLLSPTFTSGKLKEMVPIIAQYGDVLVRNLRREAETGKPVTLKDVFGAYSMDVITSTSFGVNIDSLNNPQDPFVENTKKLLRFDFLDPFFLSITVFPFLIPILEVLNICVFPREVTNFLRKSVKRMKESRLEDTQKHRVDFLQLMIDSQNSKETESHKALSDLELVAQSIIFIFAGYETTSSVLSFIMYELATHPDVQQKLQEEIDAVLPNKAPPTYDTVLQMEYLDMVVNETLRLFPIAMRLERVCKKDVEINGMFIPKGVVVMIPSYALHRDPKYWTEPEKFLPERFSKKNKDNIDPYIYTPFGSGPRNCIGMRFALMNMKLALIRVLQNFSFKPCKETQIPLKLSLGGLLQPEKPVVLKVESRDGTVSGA

Setting [11] is: measured here: cell count channel max response.
Setting [12] is: measured here: lipid channel max response.

Chain of 3',5'-cyclic-AMP phosphodiesterase 4B (Homo sapiens) (Q07343 whole entry, looked up): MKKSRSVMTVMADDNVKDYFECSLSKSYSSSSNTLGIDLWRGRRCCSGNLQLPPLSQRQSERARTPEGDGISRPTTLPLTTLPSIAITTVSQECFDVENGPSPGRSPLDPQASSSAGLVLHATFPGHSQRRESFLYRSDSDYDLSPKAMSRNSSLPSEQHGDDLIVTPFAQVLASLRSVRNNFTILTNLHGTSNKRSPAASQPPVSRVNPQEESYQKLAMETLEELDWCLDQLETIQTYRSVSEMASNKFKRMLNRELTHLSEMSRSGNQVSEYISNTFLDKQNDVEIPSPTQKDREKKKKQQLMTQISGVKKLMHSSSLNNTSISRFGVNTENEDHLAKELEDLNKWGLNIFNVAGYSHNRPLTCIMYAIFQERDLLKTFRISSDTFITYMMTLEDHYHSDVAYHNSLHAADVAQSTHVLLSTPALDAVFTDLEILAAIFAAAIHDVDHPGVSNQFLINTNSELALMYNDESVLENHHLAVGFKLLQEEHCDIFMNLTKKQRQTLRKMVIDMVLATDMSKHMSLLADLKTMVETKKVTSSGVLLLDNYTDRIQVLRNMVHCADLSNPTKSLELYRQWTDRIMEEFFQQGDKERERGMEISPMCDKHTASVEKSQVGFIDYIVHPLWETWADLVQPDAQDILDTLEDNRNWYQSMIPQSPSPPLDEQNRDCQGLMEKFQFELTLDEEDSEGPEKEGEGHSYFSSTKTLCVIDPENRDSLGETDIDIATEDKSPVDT
Chain of Glucocorticoid receptor (Homo sapiens) (P04150 whole entry, looked up, the tested form may be a part): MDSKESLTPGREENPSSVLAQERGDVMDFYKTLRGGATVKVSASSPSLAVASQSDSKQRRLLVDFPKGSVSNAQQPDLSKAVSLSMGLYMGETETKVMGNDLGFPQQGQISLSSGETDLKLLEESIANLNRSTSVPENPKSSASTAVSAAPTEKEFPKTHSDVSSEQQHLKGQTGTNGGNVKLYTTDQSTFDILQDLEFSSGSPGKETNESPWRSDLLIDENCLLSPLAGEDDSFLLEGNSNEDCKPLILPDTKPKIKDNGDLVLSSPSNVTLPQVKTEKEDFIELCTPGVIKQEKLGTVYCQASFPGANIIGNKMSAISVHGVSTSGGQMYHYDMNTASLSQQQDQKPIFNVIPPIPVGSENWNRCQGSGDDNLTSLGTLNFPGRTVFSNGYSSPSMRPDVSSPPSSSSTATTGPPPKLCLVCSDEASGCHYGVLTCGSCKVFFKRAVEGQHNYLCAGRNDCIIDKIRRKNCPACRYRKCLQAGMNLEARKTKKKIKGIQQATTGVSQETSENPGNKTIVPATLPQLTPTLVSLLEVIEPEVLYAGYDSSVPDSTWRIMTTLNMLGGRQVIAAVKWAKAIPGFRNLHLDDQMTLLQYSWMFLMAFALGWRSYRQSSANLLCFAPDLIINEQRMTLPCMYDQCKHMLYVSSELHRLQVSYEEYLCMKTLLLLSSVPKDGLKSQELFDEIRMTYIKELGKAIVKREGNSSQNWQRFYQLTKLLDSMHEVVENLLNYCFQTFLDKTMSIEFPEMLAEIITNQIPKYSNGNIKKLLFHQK

As to `C#C[C@@]1(O)CC[C@@H]2[C@@H]3CCC4=CC(=O)CC[C@@]4(C)[C@H]3CC[C@]21C`, the compound was called inactive in test [1], in test [3] and in test [6]. Also, the activity change, negative = inhibition in test [2] (at 17.2 µM (top of the series)) is -15.1% (inactive); in test [8] it was -1.74% (inactive). Further, the results for the Potency in [4] and in [5] were 0.155 µM (active) and > 20.6 µM (inactive), respectively. In addition, in [7], the Potency result was “inactive”. Moreover, the values for the max response in [8] (setting [11]) and in test [8] (setting [12]) were -8.16% and -11.2%, respectively.
Regarding `CCN(CC)C(=O)N[C@H]1C=C2c3cccc4[nH]cc(c34)C[C@@H]2N(C)C1`, the compound was classed as inactive in [1], in test [3] and in test [6]. Moreover, the results for the Potency in test [4], in test [5] and in test [9] were > 20.6 µM (inactive), > 20.6 µM (inactive) and 35.5 µM (active), respectively. Also, the Potency result in test [7] is “inactive”. Also, in test [8], the activity change, negative = inhibition is -1.39% (inactive). The max response in test [8] (setting [11]) was -15.1%; in test [8] (setting [12]), -15.7%.
For the compound `CC1=CC(=O)C2=C(C)C[C@@H](O)[C@@H]3[C@@H](OC(=O)[C@H]3C)[C@H]12`, the compound was classed as inactive in test [1], in test [3] and in test [6]. The results for the activity change, negative = inhibition in test [2] (at 17.2 µM (top of the series)) and in test [8] were -5.22% (inactive) and -1.62% (inactive), respectively. The Potency in [4] and in test [5] was > 20.6 µM (inactive) each time. The Potency result in [7] and in test [9] was “inactive” each time. Also, the values for the max response in test [8] (setting [11]) and in test [8] (setting [12]) were -12.9% and -12%, respectively.
For `CC(C)[C@@]1(NC(=O)[C@@H]2C[C@H]3c4cccc5[nH]cc(c45)C[C@@H]3N(C)C2)O[C@]2(O)[C@H]3CCCN3C(=O)[C@H](Cc3ccccc3)N2C1=O`, the result in test [1], in [3] and in test [6] was inactive. Moreover, the activity change, negative = inhibition is 1.85% (inactive) in [2] (at 17.2 µM (top of the series)) and -1.27% (inactive) in test [8]. For the same compound, the Potency in test [4] and in [5] was > 20.6 µM (inactive) throughout. The Potency result in [7] and in test [9] was “inactive” throughout. In addition, the max response worked out at 6.35% in test [8] (setting [11]) and 5.89% in test [8] (setting [12]).
`CC[C@H]1C(=O)OC[C@H]1Cc1cncn1C`: the outcome in [1] and in test [3] was inactive. Moreover, the activity change, negative = inhibition in test [2] (at 38 µM (top of the series)) is 27.4% (inactive) and 31.8% (inactive); in [8], 0.358% (inactive). Besides, the Potency result in test [10] and in test [9] was “inactive” throughout. In addition, the max response in [8] (setting [11]) was -8.31%; in test [8] (setting [12]), -6.45%.
